# The list shows a part of the results. Results filed as inconclusive are left out. Calls of active or inactive are those of the source. Calls follow the shape of the dose curve; as a rule, active = well fitted inhibition curve with a large enough effect; inconclusive = small, poorly fitted or top-dose-only effect; inactive = no such curve, though single readings can be large or run the other way.
# Experiment: qHTS screen for small molecules that inhibit ELG1-dependent DNA repair: Hit Confirmation in Cell-Based Luciferin Assay (AID 624247)
# Settings: cell-free firefly luciferase luminescence counter-screen, ViewLux; series mostly up to 46.1 µM; activity change, negative = inhibition: at the top concentration
# Text: Cancer cells divide rapidly compared to normal cells in the body. During cell division, cancer cells need to duplicate their genome by DNA replication. The failure of genome duplication leads to cancer cells' death. Therefore, inhibitors of DNA replication could specifically kill cancer cells. Based on this concept, many chemotherapeutic agents were developed and have been used to treat cancer patients. However, there are a limited number of agents available in the clinical setting, and some of those that do exist have low efficacy and severe side effects. Therefore, if we can find the compounds that effectively block DNA replication either by directly damaging DNA or by inhibiting other cellular mechanisms, the options for cancer treatment will be broadened. With this in mind, we developed a quantitative high-throughput ELG1-luciferase reporter gene assay. Small molecules that specifically block ELG1 function in response to DNA damage can be identified by monitoring the suppression of luciferase activity. Since ELG1 defines a pathway for repairing DNA damage, agents blocking ELG1 function can be used to sensitize cancer cells to chemotherapeutic agents whose mechanism of action involves the induction of DNA damage. NIH Molecular Libraries Probe Production Network [MLPCN] NIH Chemical Genomics Center [NCGC] MLPCN Grant: R03 MH092164 Assay Provider: Kyungjae Myung, NHGRI, NIH
# 3 µL of substrate reagent will be pipetted into each well in 1536-well white, solid-bottom plates using a FRD dispenser, followed by addition of 23 nL of DMSO or compounds by pintool. After compound addition, 1 µL of luciferase will be added into the wells. The plates will be read in a ViewLux CCD-based plate reader.
# % is scaled to controls: 0 for no effect and ±100 for the full control effect.
row,SMILES,"activity change, negative = inhibition"
1,COc1ccc(NC(=O)c2sc3nc(C)nc(N4CCN(c5ccccn5)CC4)c3c2C)c(OC)c1,-9.42% (inactive)
2,CCOC(=O)c1cccc(NC(=O)C2CCN(c3ncnc4c3nc3n4CCCCC3)CC2)c1,2.1% (inactive)
3,CC(=O)N1CCc2cc(Br)cc(S(=O)(=O)CCC(=O)Nc3c(C)n(C)n(-c4ccccc4)c3=O)c21,27.9% (inactive)
4,O=C(Nn1c(SCc2ccc([N+](=O)[O-])cc2)nc2ccccc2c1=O)c1ccc(F)cc1,70.9% (inactive)
5,Cc1ccccc1NC(=O)CSc1nc2ccc(Nc3nc(N4CCOCC4)nc(N4CCOCC4)n3)cc2s1,-6.03% (inactive)
6,O=C(C1CCCN(S(=O)(=O)c2ccccc2)C1)N1CCN(c2ccc(F)cc2)CC1 (stereo unspecified),-9.45% (inactive)
7,Cc1ccc(OCC(=O)Nc2ccc(-c3nc4ncccc4o3)cc2)cc1,139% (inactive)
8,COc1ccc(NC(C)=O)cc1NC(=O)CN1CCN(C2c3ccccc3-c3ccccc32)CC1,-9.74% (inactive)
9,COc1ccc(CSc2nc(N3CCOCC3)c3c(c2C#N)CC(C)(C)OC3)cc1,3.91% (inactive)
10,Cc1ccc(Nc2nc(N3CCOCC3)nc(N3CCOCC3)n2)cc1Cl,-0.931% (inactive)
11,CS(=O)c1ccc(/C=C2\C=Cc3ccccc32)cc1 (stereo unspecified),44.3% (inactive)
